Out of some 5,500 compounds screened, about 2,000 (36%) were called active. Roughly 18% stayed inconclusive and do not appear here. Rule as the data show it: active = normalized growth mostly below about 0.91 (no sharp cut-off); inconclusive = no clear call, values can overlap the other calls; inactive = mostly above about 0.92. This is one part of the list.
Test: chemical genetic growth profiling, strain panel (AID 1159580);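 also: tested at 20 µM; growth read once vehicle control cultures reached saturation at 30 °C; 1 = growth at the plate median or of vehicle wells; lower values mean less growth of the strain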
Conditions: growth OD

Measured: normalized growth

CC(=O)S[C@@H]1CC2=CC(=O)CC[C@]2(C)[C@H]2CC[C@@]3(C)[C@@H](CC[C@@]34CCC(=O)O4)C12 (stereo not given in full)
inactive: S. cerevisiae deletion strains, locus YJR043C, strain POL32, active compounds read low 1.01 | S. cerevisiae deletion strains, locus YJR066W, strain TOR1, active compounds read low 0.981 | S. cerevisiae deletion strains, locus YJR075W, strain HOC1, active compounds read low 1.01 | S. cerevisiae deletion strains, locus YKL009W, strain mrt4, active compounds read low 1.01 | S. cerevisiae deletion strains, locus YKL068W, active compounds read low 1.01 | S. cerevisiae deletion strains, locus YKL085W, strain MDH1 (second series), active compounds read low 1.01 | S. cerevisiae deletion strains, locus YKL085W, strain MDH1, active compounds read low 1.01 | S. cerevisiae deletion strains, locus YKL160W, strain elf1, active compounds read low 1.03 | S. cerevisiae deletion strains, locus YKL190W, strain CNB1, active compounds read low 0.995 | S. cerevisiae deletion strains, locus YKR001C, strain vps1, active compounds read low 1.03 | S. cerevisiae deletion strains, locus YKR026C, strain gcn3, active compounds read low 1.01 | S. cerevisiae deletion strains, locus YKR091W, strain srl3, active compounds read low 1.01 | S. cerevisiae deletion strains, locus YLL001W, strain dnm1, active compounds read low 1.05 | S. cerevisiae deletion strains, locus YLL026W, active compounds read low 1.01 | S. cerevisiae deletion strains, locus YLL041C, strain sdh2, active compounds read low 1.01 | S. cerevisiae deletion strains, locus YLR027C, strain aat2, active compounds read low 1.02 | S. cerevisiae deletion strains, locus YLR039C, strain RIC1, active compounds read low 1.02 | S. cerevisiae deletion strains, locus YLR058C, strain SHM2, active compounds read low 1 | S. cerevisiae deletion strains, locus YLR102C, strain apc9, active compounds read low 1.02 | S. cerevisiae deletion strains, locus YLR113W, strain HOG1, active compounds read low 1.03 | S. cerevisiae deletion strains, locus YLR221C, strain rsa3, active compounds read low 0.984 | S. cerevisiae deletion strains, locus YLR258W, strain gsy2, active compounds read low 0.997 | S. cerevisiae deletion strains, locus YLR262C, strain YPT6 (second series), active compounds read low 1.03 | S. cerevisiae deletion strains, locus YLR262C, strain YPT6, active compounds read low 1.04 | S. cerevisiae deletion strains, locus YLR268W, strain sec22, active compounds read low 1.03 | S. cerevisiae deletion strains, locus YLR320W, strain mms22, active compounds read low 0.975 | S. cerevisiae deletion strains, locus YLR330W, strain CHS5, active compounds read low 1.01 | S. cerevisiae deletion strains, locus YLR342W, strain FKS1 (second series), active compounds read low 1 | S. cerevisiae deletion strains, locus YLR342W, strain FKS1, active compounds read low 1.05 | S. cerevisiae deletion strains, locus YLR357W, strain rsc2, active compounds read low 1.06 | S. cerevisiae deletion strains, locus YLR370C, strain arc18, active compounds read low 1.02 | S. cerevisiae deletion strains, locus YLR371W, strain rom2, active compounds read low 1.03 | S. cerevisiae deletion strains, locus YLR384C, strain iki3, active compounds read low 1.01 | S. cerevisiae deletion strains, locus YLR418C, strain cdc73, active compounds read low 1.03 | S. cerevisiae deletion strains, locus YML016C, strain PPZ1, active compounds read low 1 | S. cerevisiae deletion strains, locus YML032C, strain rad52, active compounds read low 1.02 | S. cerevisiae deletion strains, locus YML120C, strain ndi1, active compounds read low 1.02 | S. cerevisiae deletion strains, locus YML124C, strain tub3, active compounds read low 1.04 | S. cerevisiae deletion strains, locus YMR058W, strain fet3, active compounds read low 1.01 | S. cerevisiae deletion strains, locus YMR078C, strain ctf18, active compounds read low 1.03 | S. cerevisiae deletion strains, locus YMR125W, strain sto1, active compounds read low 1.01 | S. cerevisiae deletion strains, locus YMR129W, active compounds read low 1.01 | S. cerevisiae deletion strains, locus YMR205C, strain PFK2, active compounds read low 1.02 | S. cerevisiae deletion strains, locus YMR223W, strain ubp8, active compounds read low 1.03 | S. cerevisiae deletion strains, locus YMR231W, strain pep5, active compounds read low 1.01 | S. cerevisiae deletion strains, locus YMR307W, strain GAS1, active compounds read low 0.999 | S. cerevisiae deletion strains, locus YNL067W, strain RPL9B, active compounds read low 1.01 | S. cerevisiae deletion strains, locus YNL071W, strain lat1, active compounds read low 1.01 | S. cerevisiae deletion strains, locus YNL183C, strain NPR1, active compounds read low 0.977 | S. cerevisiae deletion strains, locus YNL209W, strain ssb2, active compounds read low 1.01 | S. cerevisiae deletion strains, locus YNL233W, strain BNI4, active compounds read low 1.01 | S. cerevisiae deletion strains, locus YNL248C, strain rpa49, active compounds read low 0.97 | S. cerevisiae deletion strains, locus YNL250W, strain rad50, active compounds read low 1.02 | S. cerevisiae deletion strains, locus YNL271C, strain bni1, active compounds read low 1.04 | S. cerevisiae deletion strains, locus YNL298W, strain CLA4, active compounds read low 1.04 | S. cerevisiae deletion strains, locus YNL307C, strain MCK1, active compounds read low 1.04 | S. cerevisiae deletion strains, locus YNL322C, strain KRE1 (second series), active compounds read low 1 | S. cerevisiae deletion strains, locus YNL322C, strain KRE1, active compounds read low 1 | S. cerevisiae deletion strains, locus YNR049C, strain mso1, active compounds read low 1.01 | S. cerevisiae deletion strains, locus YNR052C, strain pop2, active compounds read low 1.02 | S. cerevisiae deletion strains, locus YOL006C, strain TOP1, active compounds read low 0.994 | S. cerevisiae deletion strains, locus YOL012C, strain htz1 1.16 | S. cerevisiae deletion strains, locus YOL147C, strain pex11, active compounds read low 1.02 | S. cerevisiae deletion strains, locus YOR001W, strain rrp6, active compounds read low 1.03 | S. cerevisiae deletion strains, locus YOR061W, strain CKA2, active compounds read low 1 | S. cerevisiae deletion strains, locus YOR069W, strain VPS5, active compounds read low 1 | S. cerevisiae deletion strains, locus YOR070C, strain gyp1, active compounds read low 0.996 | S. cerevisiae deletion strains, locus YOR080W, strain dia2, active compounds read low 1.03 | S. cerevisiae deletion strains, locus YOR083W, strain WHI5, active compounds read low 1 | S. cerevisiae deletion strains, locus YOR106W, strain vam3, active compounds read low 1.04 | S. cerevisiae deletion strains, locus YOR136W, strain idh2, active compounds read low 1.03 | S. cerevisiae deletion strains, locus YOR144C, strain elg1, active compounds read low 1.01 | S. cerevisiae deletion strains, locus YOR184W, strain ser1, active compounds read low 1.03 | S. cerevisiae deletion strains, locus YOR231W, strain MKK1, active compounds read low 1.02 | S. cerevisiae deletion strains, locus YOR265W, strain rbl2, active compounds read low 1.01 | S. cerevisiae deletion strains, locus YOR270C, strain vph1, active compounds read low 0.968 | S. cerevisiae deletion strains, locus YOR290C, strain snf2, active compounds read low 0.977 | S. cerevisiae deletion strains, locus YOR316C, strain cot1, active compounds read low 1.03 | S. cerevisiae deletion strains, locus YPL051W, strain arl3, active compounds read low 1.01 | S. cerevisiae deletion strains, locus YPL078C, strain atp4, active compounds read low 1.04 | S. cerevisiae deletion strains, locus YPL106C, strain sse1, active compounds read low 0.985 | S. cerevisiae deletion strains, locus YPL240C, strain hsp82, active compounds read low 1 | S. cerevisiae deletion strains, locus YPL241C, strain CIN2, active compounds read low 1 | S. cerevisiae deletion strains, locus YPL256C, strain CLN2, active compounds read low 1.09 | S. cerevisiae deletion strains, locus YPR119W, strain clb2, active compounds read low 1.03 | S. cerevisiae deletion strains, locus YPR141C, strain kar3, active compounds read low 1.03 | S. cerevisiae deletion strains, locus YPR163C, strain tif3, active compounds read low 1.04 | S. cerevisiae deletion strains, locus YPR167C, strain met16, active compounds read low 1.03 | S. cerevisiae deletion strains, strain wtn01, active compounds read low 1.03 | S. cerevisiae strains, strain wild type, active compounds read low 1

From PubChem BioAssay AID1159580 (chemical genetic matrix, 2015)
